Results filed as inconclusive are left out. Calls of active or inactive are those of the source. Unless noted, cut-off not given; nearly all actives show AC50 up to about 26 µM.
How the values were obtained:
[1] = growth inhibition of DIPG glioma cells, dose response, cell-based, SU-DIPG-XVII, MIPE5.0, CellTiter-Glo, qHTS (AID 1347060); settings: SU-DIPG-XVII viability, CellTiter-Glo ATP luminescence;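 on AC50: cells exposed to compound for 48 hours before viability readout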
[2] = growth inhibition of DIPG glioma cells, dose response, cell-based, SU-DIPG-XIII, MIPE5.0, CellTiter-Glo, qHTS (AID 1347064; cut-off not given, nearly all actives have AC50 up to about 23 µM;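 on AC50: cells exposed to compound for 48 hours before the viability read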); settings: SU-DIPG-XIII viability, CellTiter-Glo ATP luminescence
[3] = viability loss in pontine glioma line – cell-based, SU-DIPG-XXV, MIPE5.0, CellTiter-Glo, qHTS, dose response (AID 1347065); settings: CellTiter-Glo ATP luminescence;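 further: cells exposed to compound for 48 hours before ATP readout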
[4] = JHH-DIPG-1 glioma cell viability, MIPE5.0 library, CellTiter-Glo luminescence, qHTS (AID 1347067); settings: JHH-DIPG-1 glioma viability, CellTiter-Glo ATP luminescence;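 further: cells exposed to compound for 48 hours before readout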
[5] = SU-DIPG-XXV glioma cell viability, MIPE5.0 library, qHTS (AID 1347068; cut-off not given, nearly all actives have IC50 up to about 30 µM;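 on IC50: cells exposed to compound for 48 hours before viability readout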)

CC[C@]12C=CCN3CC[C@@]4(c5cc([C@@]6(C(=O)OC)CC7C[C@@H](C(C)(F)F)CN(Cc8c6[nH]c6ccccc86)C7)c(OC)cc5N(C)[C@H]4[C@@](O)(C(=O)OC)[C@@H]1OC(C)=O)[C@@H]32 (stereo not given in full)
active: AC50 [1] 0.148 µM | AC50 [2] 1.05 µM | AC50 [3] 0.132 µM | AC50 [4] 0.235 µM | IC50 [5] 0.742 µM

Cc1c(CN2CCC(Nc3ncnc4sc(CC(F)(F)F)cc34)CC2)ccc2c1cc(C#N)n2Cc1cn[nH]c1
inactive: outcome [5]
active: AC50 [1] 20.9 µM | AC50 [2] 23.5 µM | AC50 [3] 29.5 µM | AC50 [4] 18.6 µM

COc1cc(C(=O)NC2CCN(C)CC2)c(F)cc1Nc1ncc2c(n1)N(C1CCCC1)CC(F)(F)C(=O)N2C
active: AC50 [1] 0.0934 µM | AC50 [2] 1.86 µM | AC50 [3] 0.118 µM | AC50 [4] 20.9 µM | IC50 [5] 4.17 µM

CN1CC[C@@H](NC(=O)Nc2ccc(C#N)cc2)C[C@@H]1c1nc2ccccc2[nH]1
inactive: outcome [1] | outcome [2] | outcome [3] | outcome [4] | outcome [5]

COc1cc2c(cc1O)CCN[C@]21CS[C@@H]2c3c(OC(C)=O)c(C)c4c(c3[C@H](COC1=O)N1[C@@H]2[C@H]2c3c(cc(C)c(OC)c3O)C[C@@H]([C@@H]1O)N2C)OCO4
active: AC50 [1] 0.000382 µM | AC50 [2] 0.00135 µM | AC50 [3] 0.00152 µM | AC50 [4] 0.000679 µM | IC50 [5] 0.0241 µM

O=C([C@@H](Cc1cccc(C(F)(F)F)c1)NS(=O)(=O)c1cc(F)c2c(c1)CCNC2)N1CCCC1
inactive: outcome [1] | outcome [2] | outcome [3] | outcome [4] | outcome [5]

CC(=O)c1cnc2ccc(-c3cc(Cl)c(O)c(Cl)c3)nc2c1NC1CCC(CN(C)C)CC1 (stereo not given)
active: AC50 [1] 0.191 µM | AC50 [2] 0.171 µM | AC50 [3] 0.121 µM | AC50 [4] 0.303 µM | IC50 [5] 0.191 µM

C[C@@H](Oc1cc(C(=O)Nc2ccc(C(=O)N3CCN(C)CC3)cc2)nnc1N)c1c(Cl)ccc(F)c1Cl
active: AC50 [1] 0.118 µM | AC50 [2] 0.417 µM | AC50 [3] 0.742 µM | AC50 [4] 16.6 µM | IC50 [5] 7.42 µM

CS(=O)(=O)c1ccc(Oc2cc(F)cc(C#N)c2)c2c1[C@H](O)C(F)(F)C2
inactive: outcome [1] | outcome [2] | outcome [3] | outcome [4] | outcome [5]

COc1cccc2c1C(=O)c1c(O)c3c(c(O)c1C2=O)C[C@@](O)(/C(CO)=N/NC(=O)CCCCCN1C(=O)C=CC1=O)C[C@@H]3O[C@H]1C[C@H](N)[C@H](O)[C@H](C)O1
active: AC50 [1] 1.05 µM | AC50 [2] 4.68 µM | AC50 [3] 14.8 µM | AC50 [4] 2.95 µM | IC50 [5] 18.6 µM

COc1cc2c(NC3CCN(CC4CCCCC4)CC3)nc(N3CCCN(C(C)C)CC3)nc2cc1OCCCN1CCCCC1
active: AC50 [1] 14.8 µM | AC50 [2] 18.6 µM | AC50 [3] 13.2 µM | AC50 [4] 20.9 µM | IC50 [5] 5.25 µM

CCNC(=O)C#Cc1ccc2c(C(=Nc3ccc(CN(C)C)cc3)c3ccccc3)c(O)[nH]c2c1
active: AC50 [1] 0.162 µM | AC50 [2] 0.574 µM | AC50 [3] 0.0723 µM | AC50 [4] 0.288 µM | IC50 [5] 0.811 µM

COc1c(Nc2ncc(Cl)c(N[C@H]3[C@H](C(N)=O)[C@@H]4C=C[C@@H]3C4)n2)ccc2c1CCC(N1CCOCC1)CC2 (stereo not given in full)
active: AC50 [1] 4.17 µM | AC50 [2] 4.17 µM | AC50 [3] 2.95 µM | AC50 [4] 8.33 µM | IC50 [5] 5.9 µM

O=C(/C=C\n1cnc(-c2cc(C(F)(F)F)cc(C(F)(F)F)c2)n1)NNc1cnccn1
active: AC50 [1] 1.66 µM | AC50 [2] 16.6 µM | AC50 [3] 4.17 µM | AC50 [4] 16.6 µM | IC50 [5] 14.8 µM

COc1ccc(N(C)c2nc(C)nc3ccccc23)cc1
active: AC50 [1] 0.00833 µM | AC50 [2] 0.00934 µM | AC50 [3] 0.0059 µM | AC50 [4] 0.0105 µM | IC50 [5] 0.0166 µM

COc1ccc(Cl)cc1-c1cc(=O)[nH]c(=S)n1CC(N)=O
inactive: outcome [1] | outcome [2] | outcome [3] | outcome [4] | outcome [5]

Cc1ccc(-c2ccc3ncc4c(c3n2)n(C2CCN(C(=O)[C@H](C)O)CC2)c(=O)n4C)cn1
active: AC50 [1] 0.468 µM | AC50 [2] 0.186 µM | AC50 [3] 0.186 µM | AC50 [4] 0.372 µM | IC50 [5] 0.417 µM

c1ccc2c(-c3cnn4cc(-c5ccc(OCCN6CCOCC6)cc5)cnc34)ccnc2c1
active: AC50 [1] 12.9 µM | AC50 [2] 14.4 µM | AC50 [3] 9.1 µM | AC50 [4] 10.2 µM
inactive: outcome [5]

CN(C)C/C=C/C(=O)Nc1cccc(C(=O)Nc2cccc(Nc3ncc(Cl)c(-c4c[nH]c5ccccc45)n3)c2)c1
active: AC50 [1] 0.417 µM | AC50 [2] 0.332 µM | AC50 [3] 0.263 µM | AC50 [4] 0.468 µM | IC50 [5] 0.417 µM

COc1cc2c(cc1OCCCN1CCCC1)N=C(N)C21CCC1
inactive: outcome [1] | outcome [2] | outcome [3] | outcome [4] | outcome [5]

O=C1CC[C@H](N2Cc3c(OCc4ccc(CN5CCOCC5)cc4)cccc3C2=O)C(=O)N1
inactive: outcome [1] | outcome [2] | outcome [3] | outcome [4] | outcome [5]

COCCOc1cnc2ccn([C@H](C)c3nnc4c(F)cc(-c5cnn(C)c5)cn34)c(=O)c2c1
inactive: outcome [1] | outcome [2] | outcome [3] | outcome [4] | outcome [5]

CCn1c(=O)c(-c2ccc(-c3cncs3)cc2Cl)cc2cnc(Nc3ccc(N4CCN(C)CC4)cc3)nc21
active: AC50 [1] 3.32 µM | AC50 [2] 8.33 µM | AC50 [3] 2.95 µM | AC50 [4] 5.25 µM | IC50 [5] 10.5 µM

C=CCNC1=C2CC(C)CC(OC)C(O)C(C)/C=C(\C)C(OC(N)=O)C(OC)/C=C/C=C(\C)C(=O)NC(=CC1=O)C2=O (stereo not given)
active: AC50 [1] 0.59 µM | AC50 [2] 1.66 µM | AC50 [3] 4.68 µM | AC50 [4] 0.525 µM | IC50 [5] 3.72 µM

Cn1cc(-c2ccc(S(=O)(=O)n3ccc(/C=C/C(=O)Nc4ccccc4N)c3)cc2)cn1
active: AC50 [1] 1.48 µM | AC50 [2] 3.32 µM | AC50 [3] 1.32 µM | AC50 [4] 1.86 µM | IC50 [5] 5.9 µM

Cc1ccc(NC(=O)c2ccc(CN3CC[C@H](N(C)C)C3)c(C(F)(F)F)c2)cc1Nc1nccc(-c2cncnc2)n1
inactive: outcome [5]
active: AC50 [1] 10.2 µM | AC50 [2] 14.4 µM | AC50 [3] 16.2 µM | AC50 [4] 11.5 µM

Cc1cc(O)cc2c1[C@]1(C)CC[C@H]3C(C)(C)CCC[C@]3(C)[C@H]1C2
inactive: outcome [1] | outcome [2] | outcome [3] | outcome [4] | outcome [5]

O=C1Cc2cc(C(=O)NC3C[C@H]4CC[C@@H](C3)N4S(=O)(=O)CC3CCN(CCCC(F)(F)F)CC3)c(Cl)cc2N1 (stereo not given in full)
inactive: outcome [1] | outcome [2] | outcome [3] | outcome [4] | outcome [5]

CCCC1(CCC)CCC2(CCN(CCCN(CC)CC)C2)CC1
active: AC50 [1] 7.42 µM | AC50 [2] 4.17 µM | AC50 [3] 6.61 µM | AC50 [4] 3.72 µM | IC50 [5] 10.5 µM

CCN1C(=O)N2Cc3cc(OC)cc(OC)c3[C@@H](C)C=C2C12CCN(Cc1cc(C)cc(C)c1)CC2
active: AC50 [1] 20.9 µM | AC50 [2] 18.6 µM | AC50 [3] 14.8 µM | AC50 [4] 18.6 µM | IC50 [5] 20.9 µM

COC(=O)Nc1cc(Nc2cc(NC3CC3)c3ncc(C#N)n3n2)c(Cl)c(N2CCN(C)CC2)c1
active: AC50 [1] 5.25 µM | AC50 [2] 3.72 µM | AC50 [3] 2.63 µM | AC50 [4] 2.95 µM | IC50 [5] 23.5 µM

N#Cc1ccnc(N2C(=O)CC[C@H]2C(=O)N(c2cncc(F)c2)C(C(=O)NC2CC(F)(F)C2)c2ccccc2Cl)c1 (stereo not given in full)
inactive: outcome [1] | outcome [2] | outcome [3] | outcome [4] | outcome [5]

CC(=O)N[C@H]1CSSC[C@@H](C(N)=O)NC(=O)[C@H](C(C)C)NC(=O)[C@H](C)NC(=O)[C@H](Cc2cnc[nH]2)NC1=O
inactive: outcome [1] | outcome [2] | outcome [3] | outcome [4] | outcome [5]

C[C@@H]1N=C(N)NC(N(C)C)=N1
inactive: outcome [1] | outcome [2] | outcome [3] | outcome [4] | outcome [5]

CC(C)(NS(=O)(=O)c1ccc2c(Cl)cnc(N=C(N)N)c2c1)C(=O)O
inactive: outcome [1] | outcome [2] | outcome [3] | outcome [4] | outcome [5]

COc1cc2c3c(n(CCCNCCO)c(=O)c2cc1OC)-c1cc2c(cc1C3=O)OCO2
active: AC50 [1] 0.105 µM | AC50 [2] 2.95 µM | AC50 [3] 4.68 µM | AC50 [4] 2.63 µM | IC50 [5] 9.34 µM

Nc1ncccc1-c1nc2ccc(-c3ccccc3)nc2n1-c1ccc(C2(N)CCC2)cc1
active: AC50 [1] 11.8 µM | AC50 [2] 4.17 µM | AC50 [3] 2.95 µM | AC50 [4] 5.9 µM | IC50 [5] 20.9 µM

Cc1cccc(Oc2cnc(=O)[nH]c2)c1
inactive: outcome [1] | outcome [2] | outcome [3] | outcome [4] | outcome [5]

Cc1[nH]c(/C=C2\C(=O)Nc3ccc(F)cc32)c(C)c1C(=O)NCCN1CCCC1
active: AC50 [1] 12.9 µM | AC50 [2] 7.23 µM | AC50 [3] 6.45 µM | AC50 [4] 10.2 µM
inactive: outcome [5]

O=C(CCCCCCC(=O)N/N=C/c1ccc(N(c2ccccc2)c2ccccc2)cc1)NO
active: AC50 [1] 20.9 µM | AC50 [2] 20.9 µM | AC50 [3] 14.8 µM | AC50 [4] 11.8 µM
inactive: outcome [5]

Cc1cc(Oc2ccc3nc(COc4ccc(CC5SC(=O)NC5=O)cc4)n(C)c3c2)cc(C)c1N (stereo not given)
inactive: outcome [1] | outcome [2] | outcome [3] | outcome [4] | outcome [5]

C[C@H](CN(C)C)Oc1nc(Nc2cc3cccc(Cl)c3cn2)cnc1C#N
inactive: outcome [5]
active: AC50 [1] 16.6 µM | AC50 [2] 13.2 µM | AC50 [3] 16.6 µM | AC50 [4] 8.33 µM

CC(C)(C)C(=O)N1N=CC[C@H]1c1ccccc1
inactive: outcome [1] | outcome [2] | outcome [3] | outcome [4] | outcome [5]

Cc1ccccc1-n1nc(-c2c(-c3ccc(F)cc3)nn3c2NC[C@@H](CO)C3)ccc1=O
inactive: outcome [1] | outcome [2] | outcome [3] | outcome [4] | outcome [5]

— PubChem BioAssay
